# Measured values: the supplement of paper PMC6555819
# Experiments:
# Experiment in all cases: PBM binding z-score (relative to random genomic background probes); higher = stronger binding; sequences stand for … in GC…GCGATTGACAGCGTAGAATGAAGG
# [1] = test system: FXR:RXRa (NR concentration 270 nM, RXRa partner concentration 90 nM)
# In short: (§1)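 Binding z-scores take random background probes as their reference. They come from custom Agilent 4×180K protein-binding microarrays incubated 1 h with ligand-free nuclear receptor dimers, with antibodies against each partner (one per run) detecting binding. Scanned fluorescence was regression-normalized.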
# [2] = test system: LXRa:RXRa (NR concentration 270 nM, RXRa partner concentration 90 nM)
# In short: as §1
# [3] = test system: LXRa homodimer (NR concentration 270 nM)
# In short: as §1
# [4] = test system: LXRb:RXRa (NR concentration 270 nM, RXRa partner concentration 90 nM)
# In short: as §1
# [5] = test system: LXRb homodimer (NR concentration 270 nM)
# In short: as §1
# [6] = test system: PPARa:RXRa (NR concentration 270 nM, RXRa partner concentration 90 nM)
# In short: as §1
# [7] = test system: PPARg:RXRa (NR concentration 180 nM, RXRa partner concentration 90 nM)
# In short: as §1
# [8] = test system: PPARg:RXRa 270nM:90nM, anti-RXR (NR concentration 270 nM, RXRa partner concentration 90 nM)
# In short: as §1
# [9] = test system: PPARg:RXRa 30nM:10nM, anti-RXR (NR concentration 30 nM, RXRa partner concentration 10 nM)
# In short: as §1
# [10] = test system: PPARg:RXRa 90nM:30nM, anti-RXR (NR concentration 90 nM, RXRa partner concentration 30 nM)
# In short: as §1
# [11] = test system: PPARg:RXRa DBDmut IVT, anti-RXR (DBD mutation: RXRa K156A/R161A, NR concentration 270 nM, RXRa partner concentration 90 nM)
# In short: as §1
# [12] = test system: PPARg:RXRa IVT, anti-PPARg (NR concentration 270 nM, RXRa partner concentration 90 nM)
# In short: as §1
# [13] = test system: PPARg DBDmut:RXRa IVT, anti-PPARg (DBD mutation: PPARg1 K132A/R137A, NR concentration 270 nM, RXRa partner concentration 90 nM)
# In short: as §1
# [14] = test system: PPARg DBDmut IVT, anti-PPARg (DBD mutation: PPARg1 K132A/R137A, NR concentration 270 nM)
# In short: as §1
# [15] = test system: PPARg homodimer (NR concentration 180 nM)
# In short: as §1
# [16] = test system: PXR:RXRa (NR concentration 270 nM, RXRa partner concentration 90 nM)
# In short: as §1
# [17] = test system: PXR homodimer (NR concentration 270 nM)
# In short: as §1
# [18] = test system: RARa:RXR (NR concentration 270 nM, RXRa partner concentration 90 nM)
# In short: as §1
# [19] = test system: RARa homodimer (NR concentration 270 nM)
# In short: as §1
# [20] = test system: RARb:RXRa (NR concentration 270 nM, RXRa partner concentration 90 nM)
# In short: as §1
Sequence,PBM binding z-score [1],PBM binding z-score [2],PBM binding z-score [3],PBM binding z-score [4],PBM binding z-score [5],PBM binding z-score [6],PBM binding z-score [7],PBM binding z-score [8],PBM binding z-score [9],PBM binding z-score [10],PBM binding z-score [11],PBM binding z-score [12],PBM binding z-score [13],PBM binding z-score [14],PBM binding z-score [15],PBM binding z-score [16],PBM binding z-score [17],PBM binding z-score [18],PBM binding z-score [19],PBM binding z-score [20]
ATCTCCAGGTAAAGATAGTTCAGTGAATGCAAAT,0.234,4.39,0.615,0.852,0.602,0.316,0.194,0.28,0.232,-0.042,0.28,0.419,1.11,1.09,0.798,1.1,1.1,0.0525,1.34,0.907
AGTCAAAGTTCATATAGGTAACGTAAGATATGCT,6.32,5.7,5.15,3.66,2.13,4.62,6.76,6.08,3.4,5.1,0.943,3.97,1.58,0.96,2.46,4.96,5,3.57,1.52,4.69
TGTCAAAGTTCAAAGGTAACGTATGTATCCACAC,7.33,6.48,4.88,4.63,1.63,5.67,8.6,7.61,5.63,7.23,0.0702,4.53,1.85,1.93,2.61,5.65,3.95,6.64,1.84,5.04
TCTATTAGTTGATTGGGGCAACCGAAACAGCGGA,1.22,0.791,0.363,1.23,1.1,1.17,0.235,1.91,3.65,2.85,2.23,1.52,0.999,1.72,0.142,0.811,0.783,1.14,1.31,1.03
ATCGAAAGGTCGACGTGAGTATAGAGAAAGGGAA,3.97,3.07,-0.0365,2.39,0.422,4.06,2.45,2.9,1.04,2.13,-0.328,1.19,1.19,0.607,0.972,2.21,0.153,2.94,-0.0772,3.82
ATTATTAGTTGAGACGAGGGCAACCGATAGGTTG,1.13,0.675,1.08,0.406,0.941,0.603,0.713,0.504,0.68,0.781,0.469,1.43,1.76,1.3,1.77,1.72,1.69,1.4,2.49,1.48
TTACCAAGGTGAGCTGAGGTCGTTGATCCAACTC,2.68,1.31,-0.429,0.771,-0.932,1.75,0.0695,0.731,-0.00962,0.482,1.28,2.17,-0.497,-0.723,-0.21,4.78,0.329,1.72,-1.01,1.93
AGAATGAGGTTACCAAAGATCAGGGTAACGCTTG,2.45,6.27,-0.1,3.22,-0.278,3.65,2.8,3.14,1.16,2.54,4.2,3.74,1.58,0.777,1.01,1.83,-0.213,2.59,-0.485,2.2
CTTCCAAGGTCAAAGGTCAGTGAAGAGATGACGG,8.35,7.17,4.94,6.74,2.43,7.29,11.1,9.09,8.56,10.7,4.31,5.99,1.55,2.25,5.02,7.21,2.73,8.8,3.33,5.92
CTCGAAAGGTCGTGCTCAGGTGTGTATACCAAAC,5.43,3.78,0.295,3.62,0.401,4.72,2.43,3.56,1.06,2.46,0.974,2.05,0.571,-0.156,3.36,3.32,0.146,4.07,-0.478,3.99
ATCTCTAGGTAACCAGTTCAGTGAAAGAGAGGAC,0.76,0.635,0.481,0.706,1,1.26,1.06,1.24,0.669,0.873,3.36,3.09,0.836,0.902,1.06,1.19,1.26,1.04,1.15,0.835
ATCGAAAGGTCGAAGGTGAGTATTCCCACCCGAA,4.33,3.66,0.077,2.78,0.842,4.58,4.28,5,1.99,4.39,0.38,2.13,0.944,0.361,2.58,2.89,-0.082,4.32,0.118,3.64
AGAATGAGGTTACCAAAGAGCAGGGAAACGCTTG,1.71,5.78,-0.463,2.41,-0.39,3.05,2.22,2.47,0.623,1.44,3.47,2.96,0.794,-0.0129,0.046,1.05,-0.21,1.71,-0.396,2
TCTTGTAGAGCAGCAGGTTAAGAAAGCTGGCCAA,-0.000312,-0.0132,-1.04,-0.257,-1.45,0.529,-0.553,1.04,1.29,1.01,1.09,0.666,-0.321,-1.03,-0.986,-0.26,-1.07,-0.139,-0.879,-0.156
